The text below walks through data of PubChem BioAssay (NCATS).

Records with an inconclusive call do not appear. The source made the active and inactive calls. The call rests on the fitted dose curve; in most records, active means well fitted inhibition curve with a large enough effect; inconclusive means small, poorly fitted or top-dose-only effect; inactive means flat fitted curve, though single readings scatter.

Sequence of Glutathione peroxidase 1 (Homo sapiens) (P07203 whole entry, looked up): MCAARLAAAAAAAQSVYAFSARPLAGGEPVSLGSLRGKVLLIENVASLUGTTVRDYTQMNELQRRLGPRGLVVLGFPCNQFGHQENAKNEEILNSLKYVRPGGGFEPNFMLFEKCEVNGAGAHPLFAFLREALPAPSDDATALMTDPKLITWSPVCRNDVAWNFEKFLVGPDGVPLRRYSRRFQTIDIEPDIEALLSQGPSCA
Sequence of Nicotinamide N-methyltransferase (Homo sapiens) (P40261 whole entry, looked up): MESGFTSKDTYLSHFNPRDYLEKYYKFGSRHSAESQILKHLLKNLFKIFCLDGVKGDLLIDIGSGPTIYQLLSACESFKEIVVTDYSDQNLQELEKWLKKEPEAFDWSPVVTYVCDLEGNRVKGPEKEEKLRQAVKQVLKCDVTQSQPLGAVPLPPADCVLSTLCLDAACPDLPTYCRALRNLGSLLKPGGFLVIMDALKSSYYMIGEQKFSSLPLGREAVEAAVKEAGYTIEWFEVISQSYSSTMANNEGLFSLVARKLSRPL

One assay concerns the target Nicotinamide N-methyltransferase (Homo sapiens) (UniProt P40261). In words: Confirmatory Screen for Target Class Profiling of Small Molecule Inhibitors of Methyltransferases (AID 1745852). The settings on record: MTase-Glo luminescence, SAH detection, recombinant enzyme; measured here: NNMT max response; stronger effect = lower value.
`C=C1C(=O)O[C@@H]2CC(C)=C([C@@H](C)CCCO)[C@@H](OC(=O)C(C)C)[C@H]12`: the activity was -0.804%.
For `CC1CCN(C(c2ccc(F)cc2)c2ccc(C(C)C(=O)O)cc2-c2ccc(C(F)(F)F)cc2)CC1` (stereo not drawn), the activity was -58.6%.
As for `COc1cc(N2CCOCC2)ccc1Nc1ncc(F)c(Nc2ccccc2NS(C)(=O)=O)n1`, the activity was 3.16%.
With `CC(C)N(CCCNC(=O)Nc1ccc(C(C)(C)C)cc1)C[C@H]1O[C@@H](n2cc(Br)c3c(N)ncnc32)[C@H](O)[C@@H]1O`, the activity is -73.5%.
For the molecule `O=[N+]([O-])c1ccc(-[n+]2nc(-c3ccccc3)nn2-c2ccc(I)cc2)cc1`, the activity is -39.3%.
On the same count and under the same terms, for `CN1CCN(C(=O)c2ccc(Nc3nccc(-c4cccs4)n3)cc2Cl)CC1` the value was -31.1%; for `Cn1cc(-c2cnc3ccc4ccc(CS(=O)(=O)NCc5ccccn5)cc4c(=O)c3c2)cn1`, -3.63%.

The target of a further assay is Phenylethanolamine N-methyltransferase (Homo sapiens) (UniProt P11086). Described as above. The settings on record: MTase-Glo luminescence, SAH detection, recombinant enzyme; measured here: PNMT max response; stronger effect = lower value.
Sequence of Phenylethanolamine N-methyltransferase (Homo sapiens) (P11086 whole entry, looked up): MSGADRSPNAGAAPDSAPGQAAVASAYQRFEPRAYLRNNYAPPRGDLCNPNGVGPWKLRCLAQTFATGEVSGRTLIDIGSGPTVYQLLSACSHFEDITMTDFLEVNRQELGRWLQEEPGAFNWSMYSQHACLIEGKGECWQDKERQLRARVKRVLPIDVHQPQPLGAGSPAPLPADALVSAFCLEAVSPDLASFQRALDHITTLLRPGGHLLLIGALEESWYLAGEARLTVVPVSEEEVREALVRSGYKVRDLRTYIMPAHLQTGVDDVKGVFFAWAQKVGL
`C=C1C(=O)O[C@@H]2CC(C)=C([C@@H](C)CCCO)[C@@H](OC(=O)C(C)C)[C@H]12`: the activity was 1.36%.
The same measure, in the same setting: for `CC1CCN(C(c2ccc(F)cc2)c2ccc(C(C)C(=O)O)cc2-c2ccc(C(F)(F)F)cc2)CC1` (stereo not drawn) the value was 4.79%; for `COc1cc(N2CCOCC2)ccc1Nc1ncc(F)c(Nc2ccccc2NS(C)(=O)=O)n1`, -0.832%.
The same measure, in the same setting: the figure for `CC(C)N(CCCNC(=O)Nc1ccc(C(C)(C)C)cc1)C[C@H]1O[C@@H](n2cc(Br)c3c(N)ncnc32)[C@H](O)[C@@H]1O` is -94.2%; for `O=[N+]([O-])c1ccc(-[n+]2nc(-c3ccccc3)nn2-c2ccc(I)cc2)cc1` it is -49.2%; for `CN1CCN(C(=O)c2ccc(Nc3nccc(-c4cccs4)n3)cc2Cl)CC1` it is -3.47%.
Take `Cn1cc(-c2cnc3ccc4ccc(CS(=O)(=O)NCc5ccccn5)cc4c(=O)c3c2)cn1`: the activity was -3.14%.

The next assay addresses Glutathione peroxidase 1 (Homo sapiens) (UniProt P07203). In words: Primary qHTS Assay for Inhibitors of Recombinant Selenoprotein Glutathione Peroxidase 1 (GPX1) (AID 1845191). Further: nearly all actives have a fitted effect of over 65% in size. On activity, negative = inhibition: on the % scale 0 is the no-effect control and ±100 the full control effect. The conditions noted are these: recombinant GPX1, GR-coupled NADPH fluorescence, 15 min; series mostly up to 48.8 µM; activity, negative = inhibition: at the top concentration. An outline of the steps: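 Recombinant GPX1 (10 nM final) was preincubated with compound for 30 min at room temperature, then reacted with 1 mM GSH, 0.5 mM CHP, 0.5 mM NADPH and 100 nM glutathione reductase; NADPH fluorescence (340/450 nm) was read at 0 and 15 min.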
Consider `O=c1c(-n2ccnn2)c[nH]n1-c1cc(N2CCOCC2)ncn1`, for which the “outcome” value is “inactive”.
Still for that read-out and setting: for `C=C1C(=O)O[C@@H]2CC(C)=C([C@@H](C)CCCO)[C@@H](OC(=O)C(C)C)[C@H]12` the value was “inactive [at 27.7 µM]”; for `Oc1ccc(Nc2nc(-c3ccc(Cl)cc3)cs2)cc1`, “inactive”.
On to `CC1(C)CC23[C@@H]4CC(=O)[C@@H]2COC(=O)[C@@H]3CC[C@H]41`, for which the “activity, negative = inhibition” value is -0.513% (inactive).
Regarding `CC[C@H](CO)Nc1nc(Nc2cccc(-c3ccccn3)c2)c2ncn(C(C)C)c2n1`, the “activity, negative = inhibition” value is -12% (inactive).
In the case of `Cc1ccccc1C(=O)Nc1ccc(C(=O)N2CCC[C@@H](O)c3cc(Cl)ccc32)c(C)c1`, the “outcome” value was “inactive”.
The same measure, in the same setting: the entry for `CCCCn1c(-c2ccccc2)nc(-c2ccccc2)c1CN(Cc1ccc2c(c1)OCO2)Cc1ccc2c(c1)OCO2` is “inactive”.
As for `CCOC(=O)c1cccc(CNc2ccc(N(C)C(=O)Nc3ccccc3)cc2)c1`, the “activity, negative = inhibition” value was -26.3% (inactive).
For `CC1CCN(C(c2ccc(F)cc2)c2ccc(C(C)C(=O)O)cc2-c2ccc(C(F)(F)F)cc2)CC1` (stereo not drawn), the “outcome” value is “inactive”.
Turning to `O=C(NC(NC(=S)Nc1ccc(F)c([N+](=O)[O-])c1)C(Cl)(Cl)Cl)C(c1ccccc1)c1ccccc1` (stereo not drawn), the “outcome” value was “inactive [at 15.3 µM]”.
On the same count and under the same terms, the entry for `COc1ccc(CNC(=O)Nc2ncc([N+](=O)[O-])s2)cc1` is “inactive”.
`OCC(CO)(CO)NCC(O)Cn1c2ccc(Cl)cc2c2cc(Cl)ccc21` (stereo not drawn): the “activity, negative = inhibition” value was 1.58% (inactive).
As to `COCCOCCOc1ccc(C2=N[C@@](C)(C(=O)O)CS2)c(O)c1`, the “activity, negative = inhibition” value is 3.75% (inactive).
Take `C=C(C)C(=O)O[C@H]1[C@H]2C(=C)C(=O)O[C@@H]2C[C@@H](C)/C=C\C(=O)[C@](C)(O)[C@@H]1OC(C)=O`: the “outcome” value is “inactive [at 27.7 µM]”.
Turning to `COc1cc(N2CCOCC2)ccc1Nc1ncc(F)c(Nc2ccccc2NS(C)(=O)=O)n1`, the “outcome” value was “inactive”.
In the case of `O=C(c1ccc(F)c(F)c1Nc1ccc(I)cc1F)N1CC(O)(C2CCCCN2)C1` (stereo not drawn), the “activity, negative = inhibition” value is 4.7% (inactive).
Regarding `CC(=O)N[C@@H](CC(=O)O)C(=O)N[C@@H](CCC(=O)O)C(=O)N[C@H](C(=O)N[C@@H](CC(=O)O)C(=O)Nc1ccc2c(C)cc(=O)oc2c1)C(C)C`, the “activity, negative = inhibition” value was -11.9% (inactive).
In the case of `CC1CCCC(SCC(O)C(=O)O)CC(=O)c2c(O)cc(O)cc2CC(=O)O1` (stereo not drawn), the “outcome” value was “inactive [at 27.7 µM]”.
Regarding `COc1ccccc1NC(=O)Nc1ccc2ccccc2c1`, the “outcome” value is “inactive”.
As for `CN1CCN(C(=O)c2ccc(Nc3nccc(-c4cccs4)n3)cc2Cl)CC1`, the “activity, negative = inhibition” value was -20.1% (inactive).
On to `Cn1cc(-c2cnc3ccc4ccc(CS(=O)(=O)NCc5ccccn5)cc4c(=O)c3c2)cn1`, for which the “activity, negative = inhibition” value is 0.878% (inactive).
In the case of `C=C(C)[C@@H]1CC[C@]2(C(=O)O)CC[C@]3(C)C(CCC4[C@@]5(C)C[C@@H](O)[C@H](O)C(C)(C)C5CC[C@]43C)C12` (stereo partly drawn), the “outcome” value is “inactive [at 27.7 µM]”.
Consider `CCN(CCCOc1ccc2c(Nc3cc(CC(=O)Nc4cccc(F)c4)[nH]n3)ncnc2c1)CCOP(=O)(O)O`, for which the Potency entry was “inactive”.
As for `CCS(=O)(=O)N(Cc1cccnc1)c1cccc(-c2ccc(C#N)cc2)c1`, the “activity, negative = inhibition” value is -12.5% (inactive).
